From PubChem BioAssay
Most compounds without a hit are left out; they make up all but 4.2% or so of the library.
VDR inh = inhibitors of human vitamin D receptor | P11473 | VDR-SRC2-3 peptide fluorescence polarization, 2 h | Potency, µM, for the others: max response, negative = inhibition, most hits filed as inhibitors | hit rate 0.93% among 400,000
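FP read-out; VDR + SRC2-3 coactivator peptide; 23 nl compound by pintool; 2 h RT incubation; reagents held at 4 deg C, protected from light.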
PLK1 PBD inh = PLK1 (human) polo-box domain binding inhibition; Plk1 PBD binding of FITC phosphopeptide, fluorescence polarization; hit rate 2.8% among 360,000; AID 720504; Potency, µM, for the others: max response, negative = inhibition, usual class: inhibitors; further: series mostly up to about 57 µM; nearly all actives have a fitted effect of over 65% in size
ALOX12 inh = ALOX12 (human) lipoxygenase inhibition | purified 12hLO, xylenol orange hydroperoxide absorbance | Potency, µM (doses to about 108 µM), inactives show top-dose activity change, negative = inhibition, actives largely listed as inhibitors | hit rate 1.1% among 580,000
Target sequence (P18054 whole entry, looked up): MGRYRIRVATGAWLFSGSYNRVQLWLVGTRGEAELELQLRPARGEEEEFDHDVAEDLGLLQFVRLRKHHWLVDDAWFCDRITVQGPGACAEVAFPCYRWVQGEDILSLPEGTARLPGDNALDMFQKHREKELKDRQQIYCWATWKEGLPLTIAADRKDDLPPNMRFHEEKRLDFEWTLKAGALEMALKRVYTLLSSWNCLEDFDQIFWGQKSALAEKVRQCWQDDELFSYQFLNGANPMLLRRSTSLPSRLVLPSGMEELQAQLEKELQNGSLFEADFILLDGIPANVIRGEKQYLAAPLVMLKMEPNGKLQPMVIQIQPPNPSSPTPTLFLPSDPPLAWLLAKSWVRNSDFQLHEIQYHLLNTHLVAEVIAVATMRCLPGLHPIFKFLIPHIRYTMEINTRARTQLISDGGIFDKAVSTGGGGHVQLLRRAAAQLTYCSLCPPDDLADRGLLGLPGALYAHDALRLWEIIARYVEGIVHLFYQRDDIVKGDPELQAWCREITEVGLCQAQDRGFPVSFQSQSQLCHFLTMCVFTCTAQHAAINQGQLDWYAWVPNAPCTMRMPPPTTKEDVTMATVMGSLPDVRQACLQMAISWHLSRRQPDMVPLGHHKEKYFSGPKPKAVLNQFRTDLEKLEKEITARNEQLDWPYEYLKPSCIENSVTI
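Purified human 12hLO at 150 nM in 25 mM Hepes, 0.01% Triton X-100, pH 7.0, preincubated 15 min at room temperature with compound. Reaction started with 40 uM arachidonic acid, 30 min at room temperature. Hydroperoxide measured by Fe-xylenol orange, 573/405 nm absorbance ratio.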
Sfp PPTase inh = inhibitors of Bacillus subtilis Sfp phosphopantetheinyl transferase; Biochemical Sfp PPTase activity, qHTS; Potency, µM, for the others: largest response in the series, negative = inhibition, usual class: inhibitors; AID 1490; hit rate 3.5% among 310,000; Q9F4F7;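 further: the enzyme is Sfp with the accession as filed and its product quenches rhodamine fluorescence; 0% = enzyme reaction without inhibitor and -100% = no enzyme wells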
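Compounds were incubated with enzyme (final 15 nM) for 15 min at room temperature before substrate addition started the reaction. Fluorescence at 525 nm excitation, 598 nm emission was recorded immediately and after 30 minutes.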
An asterisk follows results filed as active; ? = inconclusive; · = no result shown; ! = a repeat was not active; [ ] = remark or other dose. The call rests on the fitted dose curve; in most records, active means well fitted curve in the direction sought with a large enough effect; inconclusive means small, poorly fitted or top-dose-only effect, or another doubt; inactive means no such curve, though single readings can be large; an effect the other way counts as inactive or inconclusive. Unless noted, on the % scale 0 is the no-effect control and ±100 the full control effect; potency means the concentration at half of the fitted maximal effect.

SMILES | VDR inh | PLK1 PBD inh | ALOX12 inh | Sfp PPTase inh
Cc1cccc2c(N=O)c(O)[nH]c12 | ? | 3.8µM* | -23% | 6%
COc1cc(CNCCc2ccccc2)cc(Cl)c1OCc1ccccc1 | -7% | 2% | -13% | 32µM*
Cc1cc(C)cc(C(=O)NC(=S)Nc2ccc(-c3cc4ccccc4oc3=O)cc2)c1 | 3% | -10% | 10µM* | -22%
CC(=O)Nc1ccc(CN[C@@H]2CO[C@H](CNC(=O)C3CCCC3)[C@H]2O)cc1 | · | · | 17%[176 µM] | ·
Cc1csc(NC(=O)CSc2nc(C)cs2)n1 | -2% | -5% | 60% | 1%
CS(=O)(=O)c1ccc(Cn2c3c(c4cc(F)cc(F)c42)CCC[C@H]3CC(=O)O)cc1 | 25µM* | · | 60% | -8%
O=S(=O)(Nc1ncccn1)c1ccc(NC(=S)Nc2ccc(Cl)cc2)cc1 | -5% | ? | ? | 40µM*
CCOC(=O)c1c(C)oc2c1cc(O)c1ccccc12 | 7% | -17% | 442% | 24%
O=S(=O)(Nc1nc2ccccc2nc1NC1CCCCC1)c1ccc(F)cc1 | · | · | 0.63µM* | ·
O=S(=O)(NCc1ccccc1)c1ccccc1NCc1ccc(Cl)cc1 | 2% | 7% | -15% | ·
O=C(O)CCC(=O)Nc1sc2c(c1C(=O)NC1CCCC1)CCCC2 | -11% | -18% | -6% | 14%
O=C(CCc1ccsc1)N(Cc1ccco1)C1CC1 | · | · | 16µM* | ·
CC(/C=C1\SC(=S)N(c2ccc(C(=O)O)cc2)C1=O)=C\c1ccccc1 | 89µM* | 24µM* | 35µM* | -13%
O=C(CNCCN1CCOCC1)Nc1ccccc1Sc1ccccc1 | 0% | -15% | -18% | 56µM*
CC(C)CNS(=O)(=O)c1ccc(CCC(=O)NCc2ccncc2)cc1 | ? | -8% | ? | 0%
COc1ccc(NS(=O)(=O)c2ccc(NC(=O)c3ccc(Br)cc3)cc2)nn1 | 6% | -5% | -13% | 14%
CCOc1ccc(NC(=O)COC(=O)c2cc(S(=O)(=O)N3CCCC3)ccc2C)cc1 | 16% | -1% | 86% | ·
Cc1ccc2nc(-c3ccc(NC(=O)CSCC(=O)O)cc3)sc2c1 | -21% | ? | -13% | 0%
COc1ccc(C2=NCCc3cc(OC)c(OC)cc32)cc1OC | 8% | 0% | -16% | 1%
Cc1ccc(C2CC(c3ccccc3)=NN2C(=S)Nc2ccccc2)o1 (configuration not stated) | -19% | -29% | 351% | 45µM*
O=C(NCC(c1ccco1)N1CCc2ccccc2C1)c1ccc(Cl)cc1 (configuration not stated) | 11% | -6% | 14µM* | ·
CCOC(=O)[C@@]12C[C@@H]1/C(=N/O)c1ccccc1O2 | -3% | · | 19% | -1%
Cc1ccc(Nc2nc(C(=O)NCc3ccco3)cs2)cc1 | -7% | 0% | -23% | -20%
Cc1[nH]n(-c2ccccc2)c(=O)c1C(c1ccccc1C(=O)O)c1c(C)[nH]n(-c2ccccc2)c1=O | -3% | -4% | -9% | -13%
CCCCCCn1nc(C(=O)OCC(=O)NC2CCS(=O)(=O)C2)c2ccccc2c1=O (configuration not stated) | -19% | ? | 6% | -11%
SMILES | VDR inh | PLK1 PBD inh | ALOX12 inh | Sfp PPTase inh
CCc1[nH]c2ccc(CNC(=O)[C@H]3[C@@H]4C=C[C@@]5(CN(C)C(=O)[C@@H]35)O4)cc2c1C | · | · | -11% | ·
Cc1ccc(C(C)C)c(OCCNCCc2ccccc2)c1 | -22% | 1% | 7.9µM* | -25%
Cc1nn(-c2ccccc2Cl)c2sc(C(=O)Nc3nnc(C4CC4)s3)cc12 | -1% | -3% | 0% | 7%
O=C(CS(=O)(=O)Cc1ccccc1)N1CCN(c2cccc(C(F)(F)F)c2)CC1 | -14% | 30µM* | 0% | 7%
CCCN(C1CCS(=O)(=O)C1)S(=O)(=O)c1ccc(F)cc1 (configuration not stated) | -3% | -4% | -26% | ·
COCc1cc(S(=O)c2ccc(Cl)cc2)nc(C)n1 (configuration not stated) | 50µM* | 5.3µM* | ? | 79µM*
Cn1c(Cc2cccs2)n[nH]c1=S | -25% | 27µM* | -17% | 10%
COc1ccc(NC(=O)C2(C)Cc3c(-c4ccc(N(C)C)cc4)ccnc3O2)cn1 (configuration not stated) | · | -2% | ? | ·
Cn1c(/C=C/c2ccc(Br)cc2)c([N+](=O)[O-])c(=O)n(C)c1=O | 50µM* | -7% | 0% | -14%
CCc1ccc(C2=NN(C(C)=O)C(c3ccco3)C2)cc1 (configuration not stated) | -20% | 2% | -34% | 25µM*
CCN(CC)C(=O)c1cccc(NC(=O)c2ccccc2OCc2c(C)noc2C)c1 | 13% | 3% | -3% | ·
COc1ccccc1C(=O)Oc1c(Sc2ccccc2)c(C)nn1-c1ccccc1 | -30% | · | -28% | ·
COc1ccc(N2CCN(C(=O)C(=O)c3c(C)[nH]c4ccccc34)CC2)cc1 | -6% | -7% | 0% | 20%
O=C(O)CN1C(=O)/C(=C\c2cccc(OCc3ccccc3)c2)SC1=S | 56µM* | 24µM* | ? | 6%
COc1cccc(C2C=C(Nc3ccccc3)C(=O)N2c2ccccc2)c1 (configuration not stated) | -29% | -10% | ? | 63µM*
N#CC(C#N)=C1C=CC=CN1/C(=C\c1ccco1)C(=O)c1ccc(Br)cc1 | 10µM* | 3µM* | ? | 8.9µM*
O=C(c1ccc(-c2ccc([N+](=O)[O-])cc2)o1)N1CCCC(C(F)(F)F)C1 (configuration not stated) | -9% | -16% | ? | ·
CC1(C)CC(=O)C(C=NCCN2CCN(C3CC(=O)N(c4ccc(Cl)c(Cl)c4)C3=O)CC2)=C(O)C1 (configuration not stated) | 2% | -14% | 46% | 7%
O=c1cc(-c2ccccc2)nc2cc(-c3ccc(Br)cc3)[nH]n12 | -6% | -5% | 0% | -10%
COc1ccccc1CNC(=S)Nc1ccc2nc(N3CCN(C)CC3)cc(C)c2c1 | 7% | -5% | ? | 56µM*
Cc1ccc(C)c(NC(=S)c2ccccn2)c1 | -14% | 24µM* | ? | -19%
COc1ccc(N2Cc3cccc(C(=O)NC(C)CCc4ccco4)c3C2=O)cc1 (configuration not stated) | ? | ? | -6% | 45µM*
CCN1CCN(c2ncnc3c2c(-c2ccccc2)cn3-c2ccc(F)cc2)CC1 | 13% | -5% | 6% | 40µM*
COc1ccc2c(c1)CC/C(=C\c1ccc(Br)o1)C2=O | · | · | 22µM* | ·
Cc1cccc(NC(=O)CNC(=O)COc2cc(F)ccc2[N+](=O)[O-])c1C | ? | 15µM* | -22% | 24%
SMILES | VDR inh | PLK1 PBD inh | ALOX12 inh | Sfp PPTase inh
O=C(Cn1c(=O)n(Cc2ccco2)c(=O)c2c3c(sc21)CCCCC3)c1ccccc1 | -5% | -20% | ? | 56µM*
COc1ccc(C2(CNC(=O)c3cccc([N+](=O)[O-])c3)CCOCC2)cc1OC | ? | 15µM* | 0% | 2%
CCN(CC)C(=S)SCC(=O)NCC(=O)Nc1c(C)cc(C)cc1C | · | · | 39% | ·
COc1ccc(NC(=O)CSc2nc(-c3ccco3)nc3cc(=O)[nH]n23)cc1Cl | -4% | 19µM* | ? | -11%
COC(=O)Cc1[nH]n(-c2ccccc2)c(=O)c1C(C)=Nc1ccccc1 | -1% | 0% | ? | 10%
O=C1CC(c2cccc(F)c2)c2c(c3ccccc3[nH]c2=O)O1 (configuration not stated) | -4% | -9% | -59% | 6.3µM*
Cc1ccc(-c2cc(C(=O)NCCCN3CCCC3)c3ccccc3n2)cc1C | 9% | ? | ? | -17%
O=C(NC1CC1)C1CCN(C2CCN(C(=O)CC3=CCCCC3)CC2)CC1 | 5% | -6% | 2% | 2%
O=C(Nc1ccccc1)Nc1csc2ccccc12 | 6% | 1% | ? | 50µM*
Cc1cc(-c2nn3c(-c4ccco4)nnc3s2)n(C)n1 | · | · | -11% | ·
